Results published in PubChem BioAssay (NCATS).
“And” between values parts separate entries of the source, which are not always exact repeats. Identical values can stand only once. Inconclusive results are not listed. Values without a mark were called inactive. The source made the active and inactive calls. Calls follow the shape of the dose curve; as a rule, active = well fitted curve in the direction sought with a large enough effect; inconclusive = small, poorly fitted or top-dose-only effect, or another doubt; inactive = no such curve, though single readings can be large; an effect the other way counts as inactive or inconclusive.

How the values were obtained:
[1] = qHTS Assay for Identifying Gametocytocidal Compounds (AID 743244);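 as to max response: actives lower the fluorescent signal which means gametocytes are killed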; details: P. falciparum 3D7 stage III-V gametocytes, alamarBlue, 72 h; max response: hits give low values
Method in brief: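 Viability read-out was resazurin reduction (alamarBlue, 24 h) measured at Ex 525/Em 598 nm. Beforehand, late-stage (III-V) 3D7 P. falciparum gametocytes at 20,000 cells/well were incubated with compound 72 h at 37C under 5% CO2.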

[2] = P-glycoprotein substrates identified in KB-8-5-11 adenocarcinoma cell line, qHTS therapeutic library screen (AID 1346987); also: nearly all actives have a fitted effect of over 65% in size
Method in brief: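 In this qHTS, P-gp-rich KB-8-5-11 cells received library compounds across a concentration range. Viability was quantified by luminescence after 72 h at 37 degree C.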
% is scaled to controls: 0 for no effect and ±100 for the full control effect; potency is read from the fitted curve at half-maximal effect.

Question: What does the source list for Cc1c(O)cc2c(c1C)O[C@](C)(CCC[C@H](C)CCC[C@H](C)CCCC(C)C)CC2?
Answer: max response [1]: -0.611%; Potency [2]: inactive

Question: For CC#CCC(C)[C@H](O)/C=C/[C@@H]1[C@H]2C/C(=C/CCCC(=O)O)C[C@H]2C[C@H]1O (some centres not stated), which max response [1] is on record?
Answer: 11.1%

Question: And the Potency [2]?
Answer: inactive

Question: Which max response [1] does the source give for C1CNCCN1 here?
Answer: -4.23%

Question: And the Potency [2]?
Answer: inactive

Question: For OC(CN1CCCCC1)c1cc(-c2ccccc2)on1 (configuration not stated), which max response [1] is on record?
Answer: -4.26%

Question: What about the Potency [2] of the same molecule?
Answer: inactive

Question: Which Potency [1] does the source give for C=CCNC1=C2C[C@@H](C)C[C@H](OC)[C@H](O)[C@@H](C)/C=C(\C)[C@H](OC(N)=O)[C@@H](OC)/C=C\C=C(/C)C(=O)NC(=CC1=O)C2=O here?
Answer: 2.82 µM (active)

Question: What about the Potency [2] of the same molecule?
Answer: 16.4 µM (active)

Question: With CCN(CC)c1ccc(C(=C2C=CC(=[N+](CC)CC)C=C2)c2ccccc2)cc1 as the molecule, how does the Potency [1] read?
Answer: 11.2 µM (active)

Question: What about the Potency [2] of the same molecule?
Answer: 4.61 µM (active)

Question: Which results are given for CCC(=O)Oc1ccc2c(c1)CC[C@@H]1[C@@H]2CC[C@]2(C)[C@@H](OC(=O)CC)CC[C@@H]12?
Answer: max response [1]: -6.54%; Potency [2]: 10.3 µM (active)

Question: Which max response [1] does the source give for O=C1C(c2[nH]c3ccc(S(=O)(=O)O)cc3c2O)=Nc2ccc(S(=O)(=O)O)cc21 here?
Answer: -2.9% and 36.3% and 37.5%

Question: And the Potency [2]?
Answer: inactive

Question: For CCC(c1ccccc1)c1noc(CCN(CC)CC)n1 (configuration not stated), which max response [1] is on record?
Answer: 15%

Question: What about the Potency [2] of the same molecule?
Answer: inactive

Question: Which max response [1] does the source give for Cc1ccccc1CNc1ncnc2c1ncn2[C@@H]1O[C@H](CO)[C@@H](O)[C@H]1O here?
Answer: -9.34%

Question: And the Potency [2]?
Answer: inactive

Question: Which results are given for CO[C@H]1C[C@H](O[C@H]2[C@H](C)O[C@@H](O[C@@H]3/C(C)=C/C[C@@H]4C[C@@H](C[C@]5(C=C[C@H](C)[C@@H](C6CCCCC6)O5)O4)OC(=O)[C@@H]4C=C(C)[C@@H](O)[C@H]5OC/C(=C\C=C\[C@@H]3C)[C@]54O)C[C@@H]2OC)O[C@@H](C)[C@@H]1O?
Answer: max response [1]: -11.6%; Potency [2]: 20.6 µM (active)
